Assay in all cases: NCI-60 one-dose screen, 48 h (100 = growth as untreated, 0 = no growth, -100 = all killed)
Conditions in all cases: 10 µM unless noted

Test [1] concerns NCI-H23 lung.
For test [2], the system named is NCI-H226 lung.
Test [3] deals with NCI-H322M lung.
Test [4] has as its system HOP-62 NSCLC.
Test [5] deals with NCI-H460 lung.
Test [6] has as its system HOP-92 NSCLC.
Test [7] deals with NCI-H522 lung.
Test [8] concerns A549/ATCC NSCLC.
For test [9], the system named is 786-0 renal.
The subject of test [10] is COLO 205 colon.

Molecules are shown by their SMILES. Compounds without any hit were thinned out: in the full panel of roughly 83,000, 20% have a hit.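 Results are percent growth after 48 hours of single-concentration exposure. 100 means growth as in untreated cells, lower positive values show inhibition; negative values down to -100 show cell death.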 Values without a mark were called inactive. Active and inactive are the calls of the source. The calls were made as follows: active = growth percent below 10; inactive = the rest.

The values that follow come from PubChem BioAssay (NCI).

Regarding `Nc1ccc(Nc2ncnc3sc4c(c23)CCN(Cc2ccccc2)C4)cc1`, the growth is 102% in test [1]; 91.5% in test [2]; 101% in test [3]; 103% in test [4]; 105% in [5]; 92.2% in test [6]. Besides, the growth in test [7] was 91.3%; in test [8], 100%; in test [9] it was 105%; in test [10] it was 115%.
For the compound `COc1ccc(/C(=N\NC(N)=S)c2ccc(Cl)cc2)cc1OC`, the growth in test [1] was 27.4%; in test [2], 51.6%; in [3] it was 53.6%; in test [4], 27.5%; in test [5], 12%; in test [6], 48.6%. For the same compound, the growth in [7] is -10% (active); in [8], 42.4%; in [9], 42.1%; in [10], 0.963% (active).
Take `Cn1cc(-c2nn3cc(-c4ccncc4)nc3s2)c2cc(Br)ccc21`: the growth was 63.1% in test [1]; 83.5% in [2]; 81.3% in [3]; 71.6% in test [4]; 54.9% in test [5]; -0.882% (active) in test [6]. In addition, the growth in test [7] was 79.4%; in [8] it was 66.4%; in test [9], 84.6%; in test [10] it was 46.5%.
For the compound `O=C(CSc1nnc(-c2ccc(Cl)cc2)n1-c1ccccc1)Nc1ccccc1Cl`, the growth was 48.5% in [1]; 48.7% in test [2]; 66.2% in test [3]; 115% in test [4]; 54.5% in test [5]; 101% in [6]. For the same compound, the growth was 76.2% in test [7], 30.4% in [8], 42.1% in test [9] and 88.7% in test [10].
In the case of `CC(=C(c1ccc(OCCN2CCCC2)cc1)c1ccc(OCCN2CCCC2)cc1)c1ccc(Cl)cc1`, the growth in test [1] was 60.7%; in [2] it was 80%; in test [3] it was 15.6%; in test [4] it was -68.7% (active); in [5] it was -52.2% (active); in test [6], -1.74% (active). In addition, the growth is -48.5% (active) in [7], -61.8% (active) in test [8], -85.9% (active) in test [9] and -74.4% (active) in test [10].
On to `CCOC(=O)c1ccc(NC2=CC(=O)C(C)=C(C)C2=O)cc1`, for which the growth in test [1] is 51%; in [2], 95.6%; in [3] it was 104%; in [4], 70.5%; in [5] it was 98.4%; in [6], 113%. Besides, the growth in [7] was 87.5%; in [8], 117%; in test [9], 106%; in [10] it was 115%.
For `Cc1cc(C)cc(NC2=C(Cl)C(=O)c3nc(C)ccc3C2=O)c1`, the growth is 22.1% in test [1]; 28.5% in test [2]; 91.7% in test [3]; 101% in test [4]; 93.1% in [5]; 118% in [6]. Besides, the growth in [7] is 19%; in test [8], 73.7%; in test [9], 79%; in test [10], 107%.
On to `CC(C)(C)Nc1nc2c(OCCc3ccccc3)cccn2c1-c1ccc([N+](=O)[O-])cc1`, for which the growth in test [1] was 62.4%; in test [2], 70.5%; in test [3], 64.7%; in test [4], 78.1%; in test [5] it was 60.8%; in [6], 54.7%. Moreover, the growth is 41.4% in [7], 53.5% in test [8], 75.1% in [9] and 49% in test [10].
`O=C(CSc1nnc(-c2ccc(Cl)cc2)n1-c1ccccc1)Nc1cccc(F)c1`: the growth in test [1] was 23.6%; in test [2] it was 20.9%; in test [3] it was 36.7%; in test [4], 50.3%; in [5], 17.4%; in test [6] it was 57.8%. For the same compound, the growth in test [7] was 52.2%; in [8] it was 2.72% (active); in [9] it was 0.989% (active); in test [10], 80.1%.
`CN1CCN(c2ccc(Nc3nc(NCCCNS(=O)(=O)c4cccc5ccccc45)c4sccc4n3)cc2)CC1`: the growth was 30.4% in test [1]; 86% in test [2]; 11.4% in [3]; 25.6% in test [4]; -14% (active) in test [5]; -43.6% (active) in test [6]. The growth was -81.1% (active) in [7], -9.22% (active) in test [8], -82.1% (active) in test [9] and -74.1% (active) in test [10].
In the case of `Cc1cc(=O)[nH]c(O)c1C#N`, the growth in [1] was 100%; in [2], 101%; in test [3], 98.1%; in [4] it was 94.8%; in test [5], 108%; in test [6], 97.4%. The growth was 101% in test [7], 103% in test [8], 103% in test [9] and 107% in [10].
In the case of `COc1cc2c3c(cc4c5c(ccc4c3c1OC)OCO5)N(CCN(C)C)C2=O`, the growth was -17.8% (active) in test [1]; -58.8% (active) in [2]; 0.11% (active) in test [3]; 6.73% (active) in test [4]; -20.5% (active) in [5]; -9.11% (active) in test [6]. The growth is -6.46% (active) in test [7], 0.384% (active) in [8], -16.2% (active) in test [9] and -10.7% (active) in test [10].
In the case of `Cc1cc2nc(C(Cl)Cl)nc(-c3ccc(S(=O)(=O)N(C)C)cc3)n2n1`, the growth in test [1] is 44.4%; in test [2], 71.8%; in test [3], 69.3%; in test [4], 32.8%; in [5], 27.5%; in [6] it was 50%. The growth was 76.9% in test [7], 37% in test [8], 94.5% in [9] and 25.2% in [10].
In the case of `O=C(/C=C/c1csc(Br)n1)NO`, the growth was 38.4% in test [1]; 82.9% in [2]; 33.1% in test [3]; 35.5% in [4]; 25.7% in test [5]; -2.53% (active) in test [6]. The growth in test [7] was 7.37% (active); in [8] it was 23.5%; in test [9], 52.3%; in test [10] it was 11.6%.
Consider `CSc1ccc(/C(=N/N=C(N)N)c2ccc(Cl)cc2)cc1`, for which the growth was 12.6% in test [1]; 27% in [2]; 30.1% in [3]; 6.91% (active) in [4]; -12.7% (active) in test [5]; -4.16% (active) in test [6]. For the same compound, the growth in test [7] was -41.9% (active); in test [8] it was 4.66% (active); in [9], 4.8% (active); in test [10], -89.4% (active).
For the compound `CC1(C)CC[C@]2(C(=O)NCCCCCCN(CCCN)CCCN)CC[C@]3(C)C(=CC[C@@H]4[C@@]5(C)CC[C@H](O)C(C)(C)[C@@H]5CC[C@]43C)[C@@H]2C1`, the growth in test [1] was 105%; in test [2], 100%; in test [3], 95.1%; in test [4] it was 111%; in [5] it was 102%; in test [6], 101%. For the same compound, the growth was 101% in [7], 93.1% in [8], 91.5% in test [9] and 102% in [10].
As to `COc1cc(OC)cc(-c2cc(-c3c[nH]c4ccccc34)nc(-c3c[nH]c4ccccc34)c2C#N)c1`, the growth in test [1] is 104%; in test [2], 87.3%; in test [3], 105%; in test [4] it was 96.3%; in [5] it was 103%; in test [6], 95%. For the same compound, the growth in test [7] was 92.1%; in [8] it was 98.5%; in test [9], 105%; in test [10], 110%.
Regarding `CC(=O)c1cc(C(=O)N2c3ccccc3Sc3ccccc32)n2c1ccc1ccccc12`, the growth in [1] is 79.1%; in test [2], 60.4%; in test [3] it was 89.9%; in [4] it was 56%; in test [5], 37.9%; in test [6] it was 85.2%. Also, the growth was -1.14% (active) in test [7], 59% in test [8], 60.6% in [9] and 40% in [10].
For `O=C(CCCCCCNC(=O)C(O)(O)C(F)(F)F)Nc1ccc(Cl)cc1`, the growth in [1] was 24.3%; in [2], 66.6%; in test [3], 44%; in [4] it was 4.42% (active); in [5], 23.3%; in test [6], 6.13% (active). Also, the growth in [7] is -22.3% (active); in [8], 20.7%; in [9], 35.7%; in [10] it was -57.4% (active).
For `O=C(Nc1cccc(Cl)c1)Nc1nc2cc([N+](=O)[O-])ccc2o1`, the growth in [1] is 38.4%; in test [2] it was 56.1%; in test [3] it was 37.4%; in test [4] it was 58%; in test [5], 26.5%; in test [6], -4.19% (active). The growth was 18.2% in [7], 44.6% in test [8], 44.2% in test [9] and 75.1% in test [10].
Take `O=C(Nc1ccc(Cl)c(C(F)(F)F)c1)Nc1ccc2c(ccn2C(=O)c2cccc(F)c2)c1`: the growth in [1] was 10.3%; in test [2] it was 36.5%; in test [3] it was 73.1%; in test [4], 54.5%; in [5] it was 13.2%; in test [6], 5.69% (active). Further, the growth is 5.03% (active) in test [7], 30.6% in test [8], 42.4% in test [9] and 25.3% in test [10].
On to `NNc1nnc2nc(Nc3ccccc3)nc(Nc3ccc(S(N)(=O)=O)cc3)n12`, for which the growth is 102% in test [1]; 105% in test [2]; 102% in [3]; 111% in test [4]; 101% in [5]; 119% in [6]. For the same compound, the growth is 101% in [7], 105% in test [8], 110% in [9] and 105% in test [10].
For `CN1CCN(Cc2ccc(NC(=O)c3cncc(C#Cc4cnc(N)nc4)c3)cc2C(F)(F)F)CC1`, the growth was 26.5% in test [1]; 12.8% in test [2]; 34.3% in test [3]; 19.3% in test [4]; 12.9% in test [5]; -28.8% (active) in test [6]. The growth in test [7] is 36.5%; in test [8] it was 38%; in [9] it was 40%; in test [10] it was 13.2%.
Turning to `NCCNC(=O)c1cccc(COc2ccccc2NC(=O)c2cc(Br)c(Br)[nH]2)c1`, the growth in test [1] is 84.1%; in test [2], 95.4%; in [3], 99.7%; in test [4], 105%; in [5], 99.4%; in [6], 107%. Besides, the growth is 93.2% in test [7], 96.7% in test [8], 78.9% in [9] and 110% in test [10].
For the compound `C/C(=N\NC(=O)Nc1ccccc1)c1nnn(-c2ccc([N+](=O)[O-])cc2)c1C`, the growth was 94.7% in [1]; 100% in [2]; 99.1% in test [3]; 111% in test [4]; 108% in test [5]; 120% in test [6]. Also, the growth in test [7] is 99.9%; in test [8] it was 107%; in [9], 102%; in test [10], 112%.
Regarding `COc1ccc2c(c1)C=CC1(O2)Oc2ccc(OC)cc2C=C1C` (stereo not given), the growth in test [1] is 39.7%; in test [2], 57.4%; in test [3], 49.5%; in test [4] it was 51%; in [5], 7.29% (active); in [6], -6.57% (active). Moreover, the growth in [7] is 10.7%; in [8], 18.5%; in test [9], 26.5%; in [10], 2.43% (active).
